NTMT1 inhibitor: Primary qHTS for Inhibitors of N-terminal methyltransferase 1 (NTMT1): MTaseGlo Assay | NTMT1 MTase-Glo SAH luminescence, purified enzyme | Potency, µM (top dose mostly 114 µM), usual class: inhibitors | 59,000 compounds, 2.5% hits | AID 1645870, 2021; note: nearly all actives have a fitted effect of over 65% in size
Target sequence (Q9BV86 whole entry, looked up): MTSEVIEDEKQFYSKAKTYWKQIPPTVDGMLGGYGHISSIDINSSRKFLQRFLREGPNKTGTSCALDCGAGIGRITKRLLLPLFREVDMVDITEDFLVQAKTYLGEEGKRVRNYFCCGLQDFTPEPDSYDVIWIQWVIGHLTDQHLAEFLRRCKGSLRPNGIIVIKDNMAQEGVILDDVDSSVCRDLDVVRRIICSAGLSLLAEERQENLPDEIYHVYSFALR
DYRK1A inh-1: Assay for Inhibitors of Dual-Specificity Tyrosine-(Y)-Phosphorylation Regulated Kinase 1A (Kinase-Glo assay); shares compounds with NTMT1 inhibitor; recombinant DYRK1A, Kinase-Glo ATP depletion luminescence; Potency, µM (titrated, usually from 76.9 µM), most hits filed as inhibitors; 100 compounds, 80% hits
CLK4 RBC: Kinase Inhibition Study on Inhibitors of CDC-like Kinase 4 (Reaction Biology data): SAR round 2; shares compounds with NTMT1 inhibitor; Reaction Biology kinase assay, 10 uM ATP; Potency, µM, usual class: inhibitors; 65 compounds, 100% hits; AID 504421, 2011; calls by dose curve
DYRK1A inh-2: Kinase Inhibition Study on Inhibitors of Dyrk1a (Reaction Biology data); shares compounds with NTMT1 inhibitor; Reaction Biology kinase assay, 10 uM ATP; Potency, µM, usual class: inhibitors; 65 compounds, 90% hits; AID 504424, 2011;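 active = compounds that showed inhibition of Dyrk1a and received a fitted potency; inactive = compounds that showed no inhibition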
CLK2 inh: Kinase Inhibition Study on Inhibitors of CDC-like Kinase 2 (Reaction Biology data) | shares compounds with NTMT1 inhibitor | Reaction Biology kinase assay, 10 uM ATP | Potency, µM, most hits filed as inhibitors | 65 compounds, 90% hits | AID 504427, 2011;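 active = compound that inhibits Clk2 kinase in the dose series, with an IC50 potency reported; inactive = no inhibition seen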
CLK3 inh: Kinase Inhibition Study on Inhibitors of CDC-like Kinase 3 (Reaction Biology data). Potency, µM, most hits filed as inhibitors. 65 compounds, 40% hits. shares compounds with NTMT1 inhibitor. recombinant CLK3 kinase assay, 10 uM ATP;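 active = compounds that inhibited Clk3 enough in the ten-dose series to give a half-maximal potency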
DYRK1B inh: Kinase Inhibition Study on Inhibitors of Dyrk1b (Reaction Biology data); shares compounds with NTMT1 inhibitor; Recombinant Dyrk1b kinase assay, 10 uM ATP; Potency, µM, usual class: inhibitors; 65 compounds, 80% hits; AID 504429, 2011;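 active = compounds whose dose response shows an inhibitor phenotype against the kinase Dyrk1b; inactive = compounds showing no inhibitor phenotype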
CLK1 RBC: Kinase Inhibition Study on Inhibitors of CDC-like Kinase 1 (Reaction Biology data); 65 compounds, 90% hits; recombinant Clk1 kinase assay, 10 uM ATP; Potency, µM, usual class: inhibitors; shares compounds with NTMT1 inhibitor;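 active = compounds that block the splicing kinase Clk1 enough to give a fitted half-inhibition concentration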
Sfp qHTS opt: qHTS Assay for Inhibitos of Bacillus subtilis Sfp phosphopantetheinyl transferase (PPTase): Chemistry Optimization Followup | shares compounds with NTMT1 inhibitor | purified Sfp PPTase enzyme activity, qHTS | Potency, µM (titrated, usually from 114 µM), usual class: inhibitors | 230 compounds, 78% hits | AID 540350, 2011
HM489 growth: qHTS for Inhibitos of Bacillus subtilis Sfp phosphopantetheinyl transferase (PPTase): Chemistry Optimization Followup in B. Subtilis HM489; shares compounds with NTMT1 inhibitor; 220 compounds, 50% hits; Potency, µM (series often up to 114 µM), actives largely listed as inhibitors; AID 540353, 2011; B. subtilis HM489 (acpS-) growth, BacTiter-Glo, 5 h
Sfp gel opt: Gel-Based Assay for Inhibitos of Bacillus subtilis Sfp phosphopantetheinyl transferase (PPTase): Chemistry Optimization Followup; shares compounds with NTMT1 inhibitor; purified Sfp PPTase, gel-based product detection; Potency, µM (highest dose often 250 µM), hits mostly inhibitors; 220 compounds, 54% hits; AID 540355, 2011
Sfp inh SAR2: qHTS Assay for Inhibitors of Bacillus subtilis Sfp phosphopantetheinyl transferase (PPTase): SAR Round 2; shares compounds with NTMT1 inhibitor; purified Sfp enzyme, PPTase activity, qHTS; Potency, µM (highest dose often 57.1 µM), hits mostly inhibitors; 230 compounds, 87% hits
hGST A1-1 inh: qHTS Assay for Inhibitors of Bacillus subtilis Sfp phosphopantetheinyl transferase (PPTase): SAR in hGST A1-1. shares compounds with NTMT1 inhibitor. hGST A1-1 enzyme activity counter-screen, qHTS. Potency, µM (series often up to 114 µM), hits mostly inhibitors. 55 tested, under 10 active. AID 602391, 2012
HSD17B4 inh: Extended Characterization of HPGD Inhibitors: Counterscreen Against HSD17b4 | purified HSD17B4, estradiol/NAD+, NADH fluorescence | Potency, µM (titrated, usually from 57.1 µM), usual class: inhibitors | 230 compounds, 10% hits | AID 743187, 2013 | shares compounds with NTMT1 inhibitor
ALDH1A1 inh: Extended Characterization of HPGD Inhibitors: Counterscreen Against ALDH1A1; shares compounds with NTMT1 inhibitor; recombinant ALDH1A1, NADH fluorescence, propionaldehyde/NAD+; Potency, µM (titrated, usually from 57.1 µM), hits mostly inhibitors; 230 compounds, 93% hits; AID 743195, 2013
Each line names hits and unclear results; the compound was inactive in the other large screens (follow-up assays come after a bar, where shown). Shown is part of a subset that was picked to be rich in hits. Unless noted, calls come from the whole dose curve; as a rule, active = well fitted curve in the direction sought with a large enough effect; inconclusive = small, poorly fitted or top-dose-only effect, or another doubt; inactive = no such curve, though single readings can be large; an effect the other way counts as inactive or inconclusive.

c1nc(OCc2cnc[nH]2)c2cc(-c3ccc4c(c3)OCO4)ccc2n1	none | DYRK1A inh-1 8.2µM
Cc1ccc(CNc2ncnc3ccc(-c4ccc5c(c4)OCO5)cc23)s1	none | DYRK1A inh-1 0.52µM | CLK4 RBC 0.12 | DYRK1A inh-2 1.2µM | CLK2 inh 15µM | CLK3 inh inactive | DYRK1B inh 15µM | CLK1 RBC 0.89µM
c1csc(CNc2ncnc3cc(-c4ccc5c(c4)OCO5)ccc23)c1	none
FC(F)(F)c1cnc(N2CCN(C(=S)Nc3cc(Cl)ccn3)CC2)c(Cl)c1	NTMT1 inhibitor inconclusive | Sfp qHTS opt 9.4µM | HM489 growth 12µM | Sfp gel opt inconclusive | Sfp inh SAR2 1.3µM | HSD17B4 inh inactive | ALDH1A1 inh 3.8µM
Cc1ccnc(NC(=S)N2CC3CN(c4ncc(C(F)(F)F)cc4Cl)CC3C2)c1 (stereo not given)	NTMT1 inhibitor inconclusive | Sfp qHTS opt 0.58µM | Sfp inh SAR2 1.3µM | hGST A1-1 inh inactive | HSD17B4 inh inactive | ALDH1A1 inh 0.38µM

Source: PubChem BioAssay
